Data on four compounds can be found in PubChem BioAssay (Tox21).

Unmarked numbers belong to inactive results. Inconclusive results are not listed. Active and inactive are the calls of the source. Unless noted, calls come from the whole dose curve; as a rule, active = well fitted curve in the direction sought with a large enough effect in the repeat runs; inconclusive = weak or mixed curves; inactive = no such curve, though single readings can be large; an effect the other way counts as inactive or inconclusive.

A short description of assay [1]: qHTS assay to identify small molecule agonists of the estrogen receptor alpha (ER-alpha) signaling pathway in the presence of an antagonist - cell viability counter screen (AID 1259386).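 Note: cells exposed to compounds for 22 h at 37 °C before the viability read; nearly all actives have a fitted effect of over 30% in size.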 As to conditions: VM7Luc4E2 viability, CellTiter-Fluor fluorescence, 22 h; series mostly up to 92.4 µM. The method, boiled down: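 Using estrogen-depleted VM7Luc4E2 cells, the 15-concentration compound series was applied together with 10.0nM ICI-182,780 and incubated 22hr at 37C/5% CO2. Cell viability was then scored by CellTiter-Fluor.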

For assay [2], the target named is Progesterone receptor (Homo sapiens) (UniProt P06401). The experiment in a line: qHTS assay to identify small molecule agonists of the progesterone receptor (PR) signaling pathway (AID 1346784; calls by dose curve; note: nearly all actives have a fitted effect of over 30% in size). As to conditions: PR-UAS-bla HEK293T, beta-lactamase FRET ratio, 16 h; series mostly up to 92.4 µM. The method, boiled down: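 PR-UAS-bla HEK 293T cells (beta-lactamase reporter under UAS) in 2% charcoal-stripped FBS, dosed with 23 nL compound after 6 hr, incubated 16hr at 37C. LiveBLAzer B/G FRET substrate added, fluorescence read after 2 hours.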
Sequence of Progesterone receptor (Homo sapiens) (P06401 whole entry, looked up): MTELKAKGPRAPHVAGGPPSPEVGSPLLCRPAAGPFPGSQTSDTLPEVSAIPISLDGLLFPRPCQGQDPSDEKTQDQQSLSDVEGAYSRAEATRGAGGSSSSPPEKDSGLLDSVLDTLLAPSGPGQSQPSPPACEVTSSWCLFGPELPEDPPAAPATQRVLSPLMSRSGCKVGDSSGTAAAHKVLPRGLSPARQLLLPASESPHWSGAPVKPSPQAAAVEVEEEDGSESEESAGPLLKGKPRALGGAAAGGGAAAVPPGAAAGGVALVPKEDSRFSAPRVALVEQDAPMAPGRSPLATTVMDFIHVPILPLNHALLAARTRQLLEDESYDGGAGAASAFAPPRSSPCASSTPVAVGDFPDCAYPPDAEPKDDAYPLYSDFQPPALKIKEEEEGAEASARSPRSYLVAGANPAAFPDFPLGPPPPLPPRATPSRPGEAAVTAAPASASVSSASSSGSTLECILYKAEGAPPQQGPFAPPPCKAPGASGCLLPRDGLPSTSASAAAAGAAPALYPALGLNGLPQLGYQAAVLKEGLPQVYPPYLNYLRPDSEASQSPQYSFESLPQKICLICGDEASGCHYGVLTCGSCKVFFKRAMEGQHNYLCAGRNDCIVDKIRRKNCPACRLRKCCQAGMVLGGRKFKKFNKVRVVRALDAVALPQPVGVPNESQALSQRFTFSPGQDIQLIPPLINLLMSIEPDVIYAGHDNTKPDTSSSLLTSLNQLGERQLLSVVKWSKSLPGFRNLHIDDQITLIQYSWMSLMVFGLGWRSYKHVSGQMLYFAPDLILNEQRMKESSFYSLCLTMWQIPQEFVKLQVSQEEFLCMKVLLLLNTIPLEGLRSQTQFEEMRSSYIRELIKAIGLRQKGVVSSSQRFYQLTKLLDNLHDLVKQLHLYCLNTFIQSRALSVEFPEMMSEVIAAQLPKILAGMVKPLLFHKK
(In general: Quantitative high-throughput screening tests each substance at several concentrations.)

The target is the same in assay [3]. The experiment in a line: qHTS assay to identify small molecule antagonists of the progesterone receptor (PR) signaling pathway (AID 1346795; active = well fitted inhibition curve with a large enough effect in the signal ratio in the repeat runs, not every such curve was filed as active; the % refers to the signal ratio). As to conditions: PR-UAS-bla HEK293T, beta-lactamase FRET ratio, 16 h; series mostly up to 92.4 µM. In outline: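 PR-UAS-bla HEK293T cells with beta-lactamase reporter under UAS control, in 2% charcoal-stripped FBS, treated with compounds plus 1 nM promegestone (R5020, final) for 16 hr at 37C. Read-out: FRET beta-lactamase substrate fluorescence after 2 hr at room temperature.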

The nature of assay [4]: qHTS assay to identify small molecule antagonists of the progesterone receptor (PR) signaling pathway - cell viability counter screen (AID 1346798). Note: nearly all actives have a fitted effect of over 50% in size. Particulars: PR-UAS-bla HEK293T viability, CellTiter-Glo luminescence, 16 h; series mostly up to 92.4 µM. In outline:
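PR-UAS-bla HEK293T cells, 3,000/well in 2% charcoal-stripped FBS medium, dosed with compounds plus R5020 agonist and incubated 16 h at 37C. Viability then measured in the same wells by CellTiter-Glo luminescence after 30 min at RT.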

Assay [5] is described as follows: qHTS assay to identify small molecule agonists of the progesterone receptor (PR) signaling pathway - cell viability counter screen (AID 1346799; calls by dose curve; note: nearly all actives have a fitted effect of over 45% in size). Particulars: PR-UAS-bla HEK293T viability, CellTiter-Glo luminescence, 16 h; series mostly up to 92.4 µM. The method, boiled down:
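Counter screen in the PR-UAS-bla HEK293T wells (2% charcoal-stripped FBS, 16 h compound exposure at 37 C) after the bla read. CellTiter-Glo added, 30 min at room temperature, luminescence read as cell viability.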

Assay [6] can be described thus: qHTS assay to identify small molecule antagonists of the TGF-beta/Smad signaling pathway - cell viability counter screen (AID 1346824). Note: nearly all actives have a fitted effect of over 50% in size. As to conditions: SBE-bla HEK293T viability, CellTiter-Glo luminescence; series mostly up to 76.8 µM. In outline:
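SBE-bla HEK 293T cells, incubated overnight, then compound plus 0.25 ng/mL TGF-beta1 (stock added) for 5 hr at 37 C. Viability was read in the same wells by CellTiter-Glo luminescence after 30 min at room temperature.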

The nature of assay [7]: qHTS assay to identify small molecule agonists of the TGF-beta/Smad signaling pathway - cell viability counter screen (AID 1346829). Note: top concentration of the series differs between compounds; nearly all actives have a fitted effect of over 45% in size. Particulars: SBE-bla HEK293T viability, CellTiter-Glo luminescence, 5 h; series mostly up to 76.8 µM. In outline:
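In parallel with the Smad reporter read, viability of HEK 293T cells stably carrying SBE-bla is quantified by ATP luminescence following 5 hr compound treatment.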

In assay [8] the target is Thyrotropin-releasing hormone receptor (Homo sapiens) (UniProt P34981). The experiment in a line: qHTS assay to identify small molecule antagonists of the thyrotropin-releasing hormone receptor (TRHR) signaling pathway (AID 1346877; active = well fitted inhibition curve with a large enough effect in the repeat runs, not every such curve was filed as active). As to conditions: TRHR-HEK293, TRH-induced calcium fluorescence, antagonist mode; series mostly up to 51.3 µM. In outline: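 Calcium signal in dye-loaded TRHR/HEK293 cells; compounds added 5 min before TRH (1 nM final); fluorescence monitored 3 min at 1 s steps.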
Sequence of Thyrotropin-releasing hormone receptor (Homo sapiens) (P34981 whole entry, looked up): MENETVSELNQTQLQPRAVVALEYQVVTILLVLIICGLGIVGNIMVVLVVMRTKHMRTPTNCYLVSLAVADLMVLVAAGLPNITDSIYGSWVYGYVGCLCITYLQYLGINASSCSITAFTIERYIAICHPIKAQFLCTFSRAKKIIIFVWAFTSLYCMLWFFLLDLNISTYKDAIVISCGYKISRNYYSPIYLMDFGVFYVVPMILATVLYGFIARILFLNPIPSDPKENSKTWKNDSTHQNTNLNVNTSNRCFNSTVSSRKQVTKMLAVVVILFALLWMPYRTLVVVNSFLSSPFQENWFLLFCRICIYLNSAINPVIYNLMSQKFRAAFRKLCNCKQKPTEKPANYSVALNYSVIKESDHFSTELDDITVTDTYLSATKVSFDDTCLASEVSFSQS

Assay [9] shares this target. The experiment in a line: qHTS assay to identify small molecule agonists of the thyrotropin-releasing hormone receptor (TRHR) signaling pathway (AID 1346891; calls by dose curve). Particulars: TRHR-HEK293 calcium fluorescence, agonist mode; series mostly up to 57.6 µM. In outline: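 HEK293 cells expressing TRHR plated 18 h at 37 C/5% CO2, calcium dye-loaded 2 h at 37 C, then compound added (agonist mode); kinetic calcium fluorescence read 3 min at 1 s intervals; 15 concentrations in triplicate.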

Assay [10] can be described thus: Human pregnane X receptor (PXR) small molecule agonists, qHTS cell viability counter screen (AID 1346977). Note: nearly all actives have a fitted effect of over 50% in size. As to conditions: PXR-Luc HepG2 viability, CellTiter-Fluor, 24 h; series mostly up to 92.4 µM. In outline:
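PXR-Luc HepG2 cells (2,000/well, 5% charcoal-stripped FBS) preincubated 5 hr, then exposed to compounds 24 hr at 37 C. Viability read in the same wells by CellTiter-Fluor fluorescence, reagent added at 23 hr, 1 hr incubation.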

Assay [11] can be described thus: Caspase-3/7 induction in HepG2 cells by small molecules, qHTS assay (AID 1346978). Note: nearly all actives have a fitted effect of over 15% in size. Particulars: HepG2 caspase-3/7 activation, Caspase-Glo luminescence, 17 h; series mostly up to 92.4 µM. In outline:
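Wild-type HepG2 cells, 2,000/well, settled 5 hr at 37 C and 5% CO2, then compound-treated for 17 hr; caspase-3/7 activity read by luminescent Caspase-Glo 3/7 after 30 min at room temperature.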

Assay [12] in a line: Caspase-3/7 induction in CHO-K1 cells by small molecules, qHTS cell viability counter screen (AID 1346979). Note: nearly all actives have a fitted effect of over 35% in size. As to conditions: CellTiter-Fluor fluorescence, 17 h; series mostly up to 92.4 µM. The method, boiled down: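 Wild-type CHO-K1 cells (1,500/well) treated with compound after 5 h plating; after 16 h at 37C, viability read as CellTiter-Fluor fluorescence following 1 h reagent incubation, in the same wells as the caspase read.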

Assay [13] is described as follows: Caspase-3/7 induction in CHO-K1 cells by small molecules, qHTS assay (AID 1346980). Note: nearly all actives have a fitted effect of over 15% in size. Particulars: CHO-K1 caspase-3/7 induction, Caspase-Glo luminescence, 17 h; series mostly up to 92.4 µM. In outline: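 Wild-type CHO-K1 cells exposed to compounds for 17hr at 37 C, 5% CO2. Caspase-3/7 activity then measured by Caspase-Glo 3/7 luminescence after 30min at room temperature.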

Assay [14] in a line: Caspase-3/7 induction in HepG2 cells by small molecules, qHTS cell viability counter screen (AID 1346981). Note: nearly all actives have a fitted effect of over 30% in size. Particulars: CellTiter-Fluor fluorescence, 17 h; series mostly up to 92.4 µM. In outline: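 After a 5-hr attachment period at 37 C and 5% CO2, wild-type HepG2 cells received compounds in DMSO. Sixteen hours later CellTiter-Fluor was dispensed and the fluorescent signal quantified after a further hour.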

The target in assay [15] is Nuclear receptor subfamily 1 group I member 2 (Homo sapiens) (UniProt O75469). In words: Human pregnane X receptor (PXR) small molecule agonists, qHTS assay (AID 1346982). Note: nearly all actives have a fitted effect of over 35% in size. Note: potency is the fitted concentration of half-maximal effect. Particulars: PXR-Luc HepG2, CYP3A4 luciferase reporter, 24 h; series mostly up to 92.4 µM. In outline: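 Tox21 qHTS; PXR-Luc HepG2; compounds pinned from DMSO; 24 hr, 37 C; ONE-Glo luciferase detection, 30 min room temperature.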
Sequence of Nuclear receptor subfamily 1 group I member 2 (Homo sapiens) (O75469 whole entry, looked up): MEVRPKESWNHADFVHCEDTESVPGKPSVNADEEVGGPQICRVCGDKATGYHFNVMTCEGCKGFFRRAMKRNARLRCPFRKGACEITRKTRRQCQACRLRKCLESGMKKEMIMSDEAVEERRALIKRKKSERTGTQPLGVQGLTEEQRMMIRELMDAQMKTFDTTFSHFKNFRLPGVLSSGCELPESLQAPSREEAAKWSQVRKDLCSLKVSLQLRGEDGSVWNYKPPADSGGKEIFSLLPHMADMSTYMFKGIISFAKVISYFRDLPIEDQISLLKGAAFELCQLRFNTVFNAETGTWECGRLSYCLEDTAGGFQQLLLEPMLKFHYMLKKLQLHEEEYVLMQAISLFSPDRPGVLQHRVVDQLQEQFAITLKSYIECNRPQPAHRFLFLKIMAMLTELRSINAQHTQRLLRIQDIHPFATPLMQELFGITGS

The target in assay [16] is Cytochrome P450 2D6 (Homo sapiens) (UniProt P10635). In words: Cytochrome P450 Family 2 Subfamily D Member 6 (CYP2D6) small molecule antagonists: luciferase reporter qHTS assay (AID 1671196). Note: nearly all actives have a fitted effect of over 50% in size. Note: potency is the fitted concentration of half-maximal effect. As to conditions: P450-Glo CYP2D6 enzyme assay, luciferin luminescence, 1 h; series mostly up to 115 µM. In outline:
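Room-temperature luminescent CYP2D6 activity assay: compound preincubated 10 min with enzyme–substrate mix, NADPH-initiated reaction 1 h, detection reagent 20 min before reading.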

A short description of assay [17]: qHTS assay to identify small molecule agonists of the TGF-beta/Smad signaling pathway (AID 1346859; active = well fitted activation curve with a large enough effect in the signal ratio in the repeat runs, not every such curve was filed as active; the % refers to the signal ratio). Particulars: SBE-bla HEK293T, TGF-beta/Smad beta-lactamase reporter, 5 h; series mostly up to 76.8 µM. The method, boiled down:
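SBE-bla HEK293T cells plated overnight, then compound exposure for 5 h at 37 C. Beta-lactamase reporter read with LiveBLAzer B/G FRET substrate after 2 h at room temperature, fluorescence at 405 nm excitation, 460/530 nm emission.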

Assay [18] addresses Nuclear receptor subfamily 1 group I member 2 (Homo sapiens) (UniProt O75469). The experiment in a line: CYP3A4 induction through human pregnane X receptor (PXR) by small molecules, qHTS assay (AID 1346984). Note: nearly all actives have a fitted effect of over 40% in size. Particulars: DPX-2 HepG2 PXR, CYP3A4-luciferin luminescence, 24 h; series mostly up to 46.1 µM. The method, boiled down:
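Cells (DPX-2; HepG2 with PXR element plus CYP3A4-promoter luciferase) settled 5hr, then were treated 24hr at 37C. A 3hr, 3uM-final Luciferin-IPA step preceded luminescence measurement with One-Glo.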

Assay [19] has the same target. The experiment in a line: Human pregnane X receptor (PXR) activation by small molecules, qHTS assay (AID 1346985). Note: nearly all actives have a fitted effect of over 40% in size. Particulars: DPX-2 HepG2 CYP3A4-luciferase, 24 h; series mostly up to 38.3 µM. In outline:
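DPX-2 cells (HepG2 co-transfected with a PXR response element and a CYP3A4-promoter luciferase construct) were seeded at 2,000 per well, rested 5 hr at 37C, then exposed to DMSO-dissolved compounds for 24 hr. Activation was read as luciferase luminescence.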

Sequence of Cytochrome P450 2D6 (Homo sapiens) (P10635 whole entry, looked up): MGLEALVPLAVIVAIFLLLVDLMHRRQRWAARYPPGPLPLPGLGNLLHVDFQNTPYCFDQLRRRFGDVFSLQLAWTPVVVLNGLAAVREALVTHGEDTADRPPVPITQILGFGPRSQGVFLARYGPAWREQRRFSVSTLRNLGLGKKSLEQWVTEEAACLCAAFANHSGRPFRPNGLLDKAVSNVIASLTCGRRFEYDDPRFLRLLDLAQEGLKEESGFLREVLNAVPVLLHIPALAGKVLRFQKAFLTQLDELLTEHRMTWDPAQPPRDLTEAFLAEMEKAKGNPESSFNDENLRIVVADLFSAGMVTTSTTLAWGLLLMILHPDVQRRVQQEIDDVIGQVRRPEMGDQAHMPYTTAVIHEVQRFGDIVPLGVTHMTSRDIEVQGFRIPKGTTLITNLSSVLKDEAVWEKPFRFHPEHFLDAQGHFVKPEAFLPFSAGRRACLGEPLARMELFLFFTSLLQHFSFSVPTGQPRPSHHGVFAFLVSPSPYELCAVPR

Take `C1COC1`: the Potency entry in [1], in [2], in assay [3], in [4], in [5] and in assay [6] was “inactive” in each case. For the same compound, the Potency result in assay [7], in assay [9], in [10], in [11], in assay [12] and in [13] was “inactive” in each case. Further, the Potency result in assay [14], in assay [15] and in assay [16] was “inactive” in each case. Further, the outcome in assay [8] was inactive.
Regarding `CCC(=O)C1CC(C(C)C)CC=C1C` (stereo not given), the Potency result in assay [1], in assay [2], in assay [3], in [4], in assay [5] and in assay [6] was “inactive” throughout. The Potency result in assay [7], in assay [17], in assay [10], in assay [11], in assay [12] and in assay [13] was “inactive” each time. Besides, the Potency in assay [15] is 30.6 µM (active).
For `O=C1Cc2cc(Cl)ccc2N1`, the Potency entry in assay [1], in assay [2], in assay [3], in assay [4], in assay [5] and in assay [6] was “inactive” throughout. The Potency entry in assay [7], in assay [9], in assay [10], in [11], in [12] and in [13] was “inactive” each time. For the same compound, the Potency entry in [14] and in [15] was “inactive” each time. The outcome in assay [8] was inactive.
`COc1ccccc1N1CCN(CCCCNC(=O)c2ccc(-c3ccc(C(C)=O)cc3)cc2)CC1`: the Potency result in [1], in assay [2], in assay [3], in [4], in assay [5] and in assay [6] was “inactive” in each case. Besides, the Potency entry in assay [7], in [17], in assay [10], in [11], in [12] and in [13] was “inactive” in each case. In addition, the Potency entry in assay [14], in assay [18] and in [19] was “inactive” each time. For the same compound, in assay [16], the Potency was 2.19 µM (active).
